# Data taken from PubChem BioAssay.
# Values joined by “and” are separate entries in the source; they are usually repeats but may differ in a detail not shown here. Identical values can stand only once. Active and inactive are the calls of the source. Unless noted, the rule behind the calls is not given here.
# Experiments:
# [1] = test system: Wnt5a (protein binding on small-molecule microarray); experiment: Wnt5a binders on small-molecule microarray, primary screen, biophysical, 635/667 nm fluorescence (AID 1142); conditions: 635 nm fluorescence, higher = more signal;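 note: fluorescence read at 667 nm with signal to noise per printed feature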
# [2] = cell viability in Huh7 cells, primary screen, cytotoxicity control for HCV replication inhibitor project, CellTiter-Glo luminescence, basal, 48 h (AID 1143); conditions: Huh7 HCV replicon, higher = more signal, called active from +8 up or from −8 down;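 note: Huh7 hepatoma cells carrying a hepatitis C replication reporter with no stimulus; test concentration not given here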
# [3] = P. aeruginosa biofilm formation inhibitors, primary screen, PAO1 strain, BacTiter-Glo luminescence, LB-PBS (AID 1144); conditions: 12 h, higher = more signal
# [4] = CREB reporter modulators without forskolin, primary screen, cell-based, PC12, CRE-LacZ reporter, unstimulated (AID 1145); conditions: no forskolin, luminescence, 4.5 h, higher = more signal, called active from +8 up or from −8 down
# [5] = CREB reporter modulators under forskolin, primary screen, cell-based, PC12, CRE-LacZ reporter, forskolin-stimulated (AID 1146); conditions: luminescence, 4.5 h, higher = more signal, called active from +8 up or from −8 down;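 note: PC12 cells with 6xCRE LacZ reporter stimulated by forskolin 10 µM; beta-galactosidase reporter signal reflecting CREB driven transcription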
# [6] = molecular target: Streptavidin (Streptomyces avidinii) (UniProt P22629); experiment: streptavidin binders on small-molecule microarray, primary screen, artefact control for SMM compound annotation, biophysical, 635/667 nm fluorescence (AID 1147); conditions: streptavidin binding, higher = more signal;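 note: signal reflects streptavidin binding to arrayed compounds as a control protein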
# [7] = small-molecule binders of probe aInhba, primary screen, biochemical, small-molecule microarray, 635/667 nm fluorescence (AID 1148); conditions: higher = more signal;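 note: score merges 667nm spot fluorescence with signal-to-noise for antibody binding to printed compounds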
# Torsin-1A (Homo sapiens) [8] = molecular target: Torsin-1A (Homo sapiens) (UniProt O14656); experiment: torsin A binders from cell lysate, primary screen, small-molecule microarray, wild-type, 635/667 nm (AID 1149); conditions: COS7 hTOR1A-WT lysate, 635 nm fluorescence, higher = more signal
# Torsin-1A (Homo sapiens) [9] = molecular target: Torsin-1A (Homo sapiens) (UniProt O14656); experiment: small-molecule binders of mutant TOR1A in lysate, primary screen, cell lysate, small-molecule microarray, COS7 lysate, 635/667 nm fluorescence (AID 1150); conditions: COS7 hTOR1A mutant lysate, 635 nm fluorescence, higher = more signal;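 note: score pools 667 nm emission and signal to noise measuring lysate protein binding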
# [10] = test system: Sonic hedgehog protein (Shh); experiment: small-molecule binders of Shh protein, primary screen, biochemical, small-molecule microarray, 635/667 nm fluorescence (AID 1151); conditions: small-molecule microarray binding, 635 nm fluorescence; higher = more signal;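 note: Shh protein binding to compounds spotted on small-molecule microarray slides; score combines spot fluorescence intensity with signal-to-noise across triplicate slides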
# [11] = E. coli DRC41 culture turbidity changes, primary screen, E. coli filamentation inducer project, strain DRC41, OD650, 48 h (AID 1152);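 note: E. coli MC1000 strain DRC41 lacking acrAB efflux pump and sulA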; conditions: E. coli DRC41 (acrAB sulA), higher = more signal, called active from +8 up or from −8 down
# [12] = small-molecule binders of probe aLefty1, primary screen, biochemical, small-molecule microarray, 635/667 nm fluorescence (AID 1153); conditions: higher = more signal;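 note: score merges spot fluorescence with signal-to-noise ratio from the scanned slide images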
# [13] = PSAC antagonists in infected red cells, primary screen, cell-based, P. falciparum Indochina, OD700, 1 h (AID 1154); conditions: P. falciparum Indochina infected RBC osmotic lysis, higher = more signal, called active from +8 up or from −8 down
# [14] = PSAC antagonists in infected red cells, primary screen, cell-based, P. falciparum Indochina, OD700, 2 h (AID 1155);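 note: lysis reports solute entry through the parasite surface anion channel PSAC; channel blockers reduce lysis of infected cells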; conditions: P. falciparum Indochina infected erythrocytes, osmotic lysis OD700; higher = more signal, called active from +8 up or from −8 down
# [15] = osmotic lysis modulators in infected erythrocytes, primary screen, PSAC antagonist project, cell-based, P. falciparum Indochina, OD700, 3 h (AID 1156); conditions: higher = more signal, called active from +8 up or from −8 down
# [16] = PSAC antagonists in infected red cells, primary screen, cell-based, P. falciparum Indochina, OD700, 18 h (AID 1157); conditions: P. falciparum Indochina infected erythrocytes, osmotic lysis OD700, 18 h; higher = more signal, called active from +8 up or from −8 down
# [17] = modulators of S6 phosphorylation in cells, primary screen, cell-based, A549, cytoblot, luminescence, serum-stimulated (AID 1158); conditions: A549 phospho-S6 cytoblot, 5 h, higher = more signal;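 note: serum-stimulated A549 lung adenocarcinoma cells; signal is phosphorylated S6 detected by cytoblot immunostaining with HRP secondary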
# [18] = molecular target: NADPH oxidase 2 (Homo sapiens) (UniProt P04839); experiment: NOX2-dependent H2O2 signal modulators, primary screen, NOX inhibitor project, cell-based, HEK293-NOX2, PMA-stimulated, Amplex Red fluorescence (AID 1159); conditions: 45 min, higher = more signal, called active from +8 up or from −8 down; note: test concentration not given here
# [19] = molecular target: NADPH oxidase 4 (Homo sapiens) (UniProt Q9NPH5); experiment: NOX4-dependent H2O2 signal modulators, primary screen, NOX inhibitor project, cell-based, HEK293-NOX4, tetracycline-induced, Amplex Red fluorescence (AID 1160); conditions: 45 min, higher = more signal, called active from +8 up or from −8 down
# [20] = molecular target: NADPH oxidase 5 (Homo sapiens) (UniProt Q96PH1); experiment: NOX5-dependent H2O2 signal modulators, primary screen, NOX inhibitor project, cell-based, HEK293-NOX5, Amplex Red fluorescence (AID 1161); conditions: HEK293-NOX5, ionomycin, 45 min, higher = more signal
# Sequence of NADPH oxidase 5 (Homo sapiens) (Q96PH1 whole entry, looked up): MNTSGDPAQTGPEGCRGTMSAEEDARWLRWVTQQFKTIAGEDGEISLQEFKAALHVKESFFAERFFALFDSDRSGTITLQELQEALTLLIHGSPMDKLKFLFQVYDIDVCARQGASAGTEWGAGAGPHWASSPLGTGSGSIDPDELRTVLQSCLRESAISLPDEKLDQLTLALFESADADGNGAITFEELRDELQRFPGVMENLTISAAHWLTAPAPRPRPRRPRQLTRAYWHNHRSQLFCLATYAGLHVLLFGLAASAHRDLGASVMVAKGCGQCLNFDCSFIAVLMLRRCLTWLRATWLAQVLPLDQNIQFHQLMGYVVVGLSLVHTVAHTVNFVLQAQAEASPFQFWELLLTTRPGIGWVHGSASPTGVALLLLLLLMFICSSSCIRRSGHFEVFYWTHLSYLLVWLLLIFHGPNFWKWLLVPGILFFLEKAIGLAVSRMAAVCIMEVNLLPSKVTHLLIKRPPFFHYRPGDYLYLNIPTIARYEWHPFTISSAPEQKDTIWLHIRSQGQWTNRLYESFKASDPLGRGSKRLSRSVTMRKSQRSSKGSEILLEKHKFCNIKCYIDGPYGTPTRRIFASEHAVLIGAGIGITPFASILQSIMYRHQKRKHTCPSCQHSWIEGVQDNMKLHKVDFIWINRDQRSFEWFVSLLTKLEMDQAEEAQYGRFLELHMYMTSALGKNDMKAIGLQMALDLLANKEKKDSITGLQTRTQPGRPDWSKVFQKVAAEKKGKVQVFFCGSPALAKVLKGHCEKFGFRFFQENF
# Sequence of NADPH oxidase 4 (Homo sapiens) (Q9NPH5 whole entry, looked up): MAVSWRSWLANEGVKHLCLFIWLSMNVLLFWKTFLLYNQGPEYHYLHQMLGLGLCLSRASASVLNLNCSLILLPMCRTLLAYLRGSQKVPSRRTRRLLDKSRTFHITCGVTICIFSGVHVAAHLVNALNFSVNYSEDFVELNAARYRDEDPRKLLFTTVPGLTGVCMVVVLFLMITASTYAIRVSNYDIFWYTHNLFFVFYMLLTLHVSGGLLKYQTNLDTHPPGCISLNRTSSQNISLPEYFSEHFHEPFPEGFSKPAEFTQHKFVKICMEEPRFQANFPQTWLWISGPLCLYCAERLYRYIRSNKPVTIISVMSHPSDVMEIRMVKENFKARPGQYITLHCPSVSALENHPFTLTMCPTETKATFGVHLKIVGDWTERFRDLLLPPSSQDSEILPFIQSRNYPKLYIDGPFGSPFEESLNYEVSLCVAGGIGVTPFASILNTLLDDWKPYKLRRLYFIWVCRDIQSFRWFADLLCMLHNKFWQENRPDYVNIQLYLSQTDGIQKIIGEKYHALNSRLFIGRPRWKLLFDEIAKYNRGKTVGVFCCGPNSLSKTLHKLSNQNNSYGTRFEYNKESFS
# Sequence of Torsin-1A (Homo sapiens) (O14656 whole entry, looked up): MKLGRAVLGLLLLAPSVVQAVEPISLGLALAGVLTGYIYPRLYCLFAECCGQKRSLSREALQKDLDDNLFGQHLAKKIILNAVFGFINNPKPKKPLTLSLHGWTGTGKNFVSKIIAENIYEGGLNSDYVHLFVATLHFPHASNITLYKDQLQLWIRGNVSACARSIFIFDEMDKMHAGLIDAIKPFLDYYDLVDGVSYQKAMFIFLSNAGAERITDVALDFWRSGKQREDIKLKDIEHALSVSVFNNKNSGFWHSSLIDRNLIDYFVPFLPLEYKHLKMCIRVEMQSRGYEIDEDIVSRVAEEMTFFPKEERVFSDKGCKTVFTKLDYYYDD
# Sequence of Streptavidin (Streptomyces avidinii) (P22629 whole entry, looked up): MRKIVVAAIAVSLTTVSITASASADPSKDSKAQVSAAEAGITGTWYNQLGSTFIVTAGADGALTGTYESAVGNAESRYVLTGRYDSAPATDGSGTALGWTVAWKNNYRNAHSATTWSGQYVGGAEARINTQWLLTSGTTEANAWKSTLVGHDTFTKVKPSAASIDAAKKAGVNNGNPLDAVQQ
# Sequence of NADPH oxidase 2 (Homo sapiens) (P04839 whole entry, looked up): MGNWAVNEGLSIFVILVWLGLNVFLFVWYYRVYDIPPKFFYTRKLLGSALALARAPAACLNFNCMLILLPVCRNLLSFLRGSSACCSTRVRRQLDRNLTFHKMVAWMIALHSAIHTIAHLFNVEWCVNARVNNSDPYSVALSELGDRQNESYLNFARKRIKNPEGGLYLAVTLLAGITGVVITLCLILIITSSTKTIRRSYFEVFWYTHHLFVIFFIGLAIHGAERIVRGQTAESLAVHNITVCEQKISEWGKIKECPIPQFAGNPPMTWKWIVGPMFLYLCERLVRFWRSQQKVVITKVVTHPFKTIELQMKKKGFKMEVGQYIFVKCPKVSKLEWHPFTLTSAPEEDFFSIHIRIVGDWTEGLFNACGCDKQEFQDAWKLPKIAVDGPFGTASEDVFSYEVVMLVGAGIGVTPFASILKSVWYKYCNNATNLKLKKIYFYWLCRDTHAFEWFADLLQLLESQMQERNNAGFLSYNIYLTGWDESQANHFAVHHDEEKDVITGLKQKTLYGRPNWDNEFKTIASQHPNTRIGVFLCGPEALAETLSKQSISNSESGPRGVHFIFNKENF
Compound,composite z-score [1],z-score [2],z-score [3],z-score [4],z-score [5],composite z-score [6],composite z-score [7],composite z-score (Torsin-1A (Homo sapiens) [8]),composite z-score (Torsin-1A (Homo sapiens) [9]),composite z-score [10],z-score [11],composite z-score [12],z-score [13],z-score [14],z-score [15],z-score [16],z-score [17],z-score [18],z-score [19],z-score [20]
C#CCCCON=C1C[C@@H](O)[C@@H](O)[C@@H]2[C@@H]3C(=O)N(C4CCCCC4)C(=O)[C@@H]3CC[C@H]12,-0.176,-0.379 (inactive),0.353 (inactive),-0.474 (inactive),-0.236 (inactive),1.03,-0.101,1.06,0.0924,-0.105,0.747 (inactive),-0.147,0.869 (inactive),-0.68 (inactive),0.403 (inactive),-0.113 (inactive),-0.126,-1.26 (inactive),-0.426 (inactive),-2.7
C=CCN(C(=O)C1N(C(C)(C)CO)C(=O)C2C(C(=O)O)C3C=CC21O3)c1ccc(OC)cc1 (stereo not given),-0.737 and -0.572,-0.265 (inactive) and -0.156 (inactive),1.42 (inactive),-0.761 (inactive) and -0.501 (inactive),-1.27 (inactive) and -0.62 (inactive),-1.73 and -1.67,-0.227 and -0.38,-2.67 and -1.85,-1.25 and -2.3,-0.639 and -2.16,2.14 (inactive) and 0.776 (inactive),-0.0544 and -0.333,2.3 (inactive) and -0.0606 (inactive),-0.613 (inactive) and -0.0765 (inactive),-1.82 (inactive) and 0.228 (inactive),-0.646 (inactive) and -0.183 (inactive),0.228 and -0.0837,0.833 (inactive) and -0.0915 (inactive),-2.16 (inactive) and -2.56 (inactive),0.782 and -1.03
C=CCN(C(=O)C1N(C(C)(C)CO)C(=O)C2C(C(=O)O)C3C=CC21O3)C(C)(C)C (stereo not given),-1.52 and -0.697,-0.037 (inactive) and -0.67 (inactive),1.58 (inactive) and 1.05 (inactive),0.471 (inactive) and 0.996 (inactive),0.0027 (inactive) and -0.21 (inactive),-1.86 and -1.52,-0.271 and -0.302,-3.46 and 0.256,-2.89 and 0.829,-2.51 and -1.85,-0.497 (inactive) and 0.156 (inactive),0.0026 and -0.316,-0.455 (inactive) and -0.501 (inactive),0.222 (inactive) and 0.135 (inactive),-0.67 (inactive) and -0.452 (inactive),0.11 (inactive) and -0.11 (inactive),-0.356 and -0.316,0.849 (inactive) and 0.0709 (inactive),-1.48 (inactive) and -2.38 (inactive),0.103 and -0.476
